Results from PubChem BioAssay (Tox21).
The source made the active and inactive calls. Calls come from the whole dose curve.

molecular target: Acetylcholinesterase (Homo sapiens) (UniProt P22303); assay: Acetylcholinesterase (AChE) small molecule antagonists: enzyme-based qHTS assay (AID 1347397); settings: Potency: AChE enzyme activity inhibition; outcome: AChE enzyme activity inhibition; series mostly up to 115 µM; activity change, negative = inhibition: at the top concentration; note: nearly all actives have a fitted effect of over 55% in size
Outline: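 Human recombinant acetylcholinesterase; substrate acetylthiocholine; thiocholine quantified with DTNB (colorimetric). Compound preincubation 30 min RT; reaction 10 min RT.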
% is set by controls: 0 for no effect and ±100 for the full control effect; potency is the fitted concentration of half-maximal effect.

Chain of Acetylcholinesterase (Homo sapiens) (P22303 whole entry, looked up): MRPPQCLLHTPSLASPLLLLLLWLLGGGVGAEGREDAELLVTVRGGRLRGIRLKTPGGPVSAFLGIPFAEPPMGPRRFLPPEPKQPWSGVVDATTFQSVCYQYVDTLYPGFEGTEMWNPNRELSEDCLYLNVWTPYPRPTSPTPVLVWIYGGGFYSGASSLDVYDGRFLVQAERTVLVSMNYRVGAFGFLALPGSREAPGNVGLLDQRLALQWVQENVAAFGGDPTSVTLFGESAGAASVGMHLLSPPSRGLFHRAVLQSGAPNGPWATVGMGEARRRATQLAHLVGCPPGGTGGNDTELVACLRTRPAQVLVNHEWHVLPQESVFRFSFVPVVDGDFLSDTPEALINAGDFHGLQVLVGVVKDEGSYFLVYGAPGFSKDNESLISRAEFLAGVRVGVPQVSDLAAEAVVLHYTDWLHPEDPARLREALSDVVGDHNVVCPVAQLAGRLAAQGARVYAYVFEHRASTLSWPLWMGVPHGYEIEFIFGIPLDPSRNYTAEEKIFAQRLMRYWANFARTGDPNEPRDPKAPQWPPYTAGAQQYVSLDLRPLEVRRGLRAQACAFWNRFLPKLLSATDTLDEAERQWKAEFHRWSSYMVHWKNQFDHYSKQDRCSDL

| Compound | activity change, negative = inhibition | Potency |
| --- | --- | --- |
| NC(=O)c1ccc([N+](=O)[O-])cc1 | -0.0103% (inactive) |  |
| CC(=O)Nc1ccc(OCC(O)CNC(C)C)cc1 (stereo not given) | -0.277% [at 53 µM] (inactive) |  |
| CN(C)CCCN(C)C | 0.096% [at 10.5 µM] (inactive) |  |
| CCCc1ccccc1O | 0.146% (inactive) |  |
| COc1cc(C(=O)N2CCCCCCC2)cc(OC)c1OC | -0.54% [at 53 µM] (inactive) |  |
| C[C@H]1C[C@H]2[C@@H]3CCC4=CC(=O)C=C[C@]4(C)[C@@]3(F)[C@@H](O)C[C@]2(C)[C@@]1(O)C(=O)COP(=O)(O)O | -0.151% (inactive) |  |
| Cc1ccccc1OCC(O)CO (stereo not given) | -0.54% [at 53 µM] (inactive) |  |
| CCCCCCCCCCCCCCO |  | inactive |
| CC(C)(O)C#CC(C)(C)O | -1.91% (inactive) |  |
| Oc1ccccc1O |  | inactive |
| Cc1ccccc1Cl |  | inactive |
| CCN1C(=O)c2ccccc2C1Nc1ccc(OCCN2CCCCC2)cc1 (stereo not given) | 0.896% [at 53 µM] (inactive) |  |
| CCc1ccc(Br)cc1 | 1.91% (inactive) |  |
| CC1=CC(=O)CCC1 | -0.573% (inactive) |  |
| CC(O)CN (stereo not given) | 3.46% (inactive) |  |
| CCc1c(C(=O)O)c(=O)cnn1-c1ccc(Cl)cc1 | 1.21% (inactive) |  |
| CC(=O)O[C@@H]1CC2C3CCc4cc(OC(=O)c5ccccc5)ccc4C3CCC2(C)[C@H]1OC(C)=O (stereo not given in full) | 0.234% [at 53 µM] (inactive) |  |
| Cc1ccc2c(n1)Oc1ccc(C(C)C(=O)OCC(=O)N(C)C)cc1C2 (stereo not given) |  | 15.5 µM (active) |
| O=C1c2ccccc2C(=O)C1c1ccc2ccccc2n1 | 0.37% [at 53 µM] (inactive) |  |
| O=C(O)Cc1c(Cl)ccc(Cl)c1Cl | -0.258% (inactive) |  |

| Compound | activity change, negative = inhibition | Potency |
| --- | --- | --- |
| O=C(O)C(=O)Nc1cccc(-c2nn[nH]n2)c1 | 0.405% [at 53 µM] (inactive) |  |
| C=C(C)C(=O)OCCCCCCCCCCCCCCCCCC | 0.946% [at 23.6 µM] (inactive) |  |
| CCC(C)OC(=O)c1ccc(O)cc1 (stereo not given) |  | inactive |
| CCCCCC(=O)OCCc1ccccc1 | -0.412% (inactive) |  |
| C=C(C)C(=O)OCCOC(=O)CC(C)=O | 0.29% (inactive) |  |
| CCOC(=O)Cn1cccc1-c1nc(-c2ccc(OC)cc2)c(-c2ccc(OC)cc2)s1 | -0.605% [at 53 µM] (inactive) |  |
| CC1COc2ccccc2N1C(=O)C(Cl)Cl (stereo not given) |  | inactive |
| Cc1ccc(C(C)C)cc2c(C)ccc1-2 | 0.135% [at 53 µM] (inactive) |  |
| Cc1c[nH]c2ccccc12 | -1.94% [at 53 µM] (inactive) |  |
| N=C(N)N | -0.0669% [at 53 µM] (inactive) |  |
| CC(=O)NCCO | 0.774% (inactive) |  |
| CCS(=O)(=O)c1ccc(OC)c(C(=O)OC)c1 | -0.27% [at 53 µM] (inactive) |  |
| CCCCN(CCCC)C(=O)N(CCCC)CCCC | -0.762% (inactive) |  |
| CC(C)OC(=O)c1cc(C(=O)OC(C)C)cc([N+](=O)[O-])c1 | -5.83% (inactive) |  |
| ON=C1CCCCC1 |  | inactive |
| O=C(O)[C@H](O)[C@@H](O)[C@H](O[C@@H]1O[C@H](CO)[C@H](O)[C@H](O)[C@H]1O)[C@H](O)CO | 1.24% [at 53 µM] (inactive) |  |
| CCCCCCCCCCCCCC(=O)OCC | -0.295% (inactive) |  |
| CC(CCO)CCCC(C)(C)O (stereo not given) | 0.188% (inactive) |  |
| O=c1oc(=O)c2cc3c(=O)oc(=O)c3cc12 |  | inactive |
| CC(=O)c1ccc2c(c1)N(CCCN(C)C)c1ccccc1S2 | 2.02% [at 53 µM] (inactive) |  |
